58 compounds from PMC4336329 (PLoS ONE, 2015) can be followed below.

The structures appear in SMILES notation. Screen size: about 310,000 compounds; about 14,000 (4.5%) showed an effect of 50% or more. The effect is printed as a negative number. What follows is part of a selection rich in strong results, with near analogues and random picks from the rest.
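Further: peak tail current of the secondary pulse compared with the same well before compound.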

Sequence of human ether-à-go-go-related gene (hERG) potassium channel (Q12809 whole entry, looked up): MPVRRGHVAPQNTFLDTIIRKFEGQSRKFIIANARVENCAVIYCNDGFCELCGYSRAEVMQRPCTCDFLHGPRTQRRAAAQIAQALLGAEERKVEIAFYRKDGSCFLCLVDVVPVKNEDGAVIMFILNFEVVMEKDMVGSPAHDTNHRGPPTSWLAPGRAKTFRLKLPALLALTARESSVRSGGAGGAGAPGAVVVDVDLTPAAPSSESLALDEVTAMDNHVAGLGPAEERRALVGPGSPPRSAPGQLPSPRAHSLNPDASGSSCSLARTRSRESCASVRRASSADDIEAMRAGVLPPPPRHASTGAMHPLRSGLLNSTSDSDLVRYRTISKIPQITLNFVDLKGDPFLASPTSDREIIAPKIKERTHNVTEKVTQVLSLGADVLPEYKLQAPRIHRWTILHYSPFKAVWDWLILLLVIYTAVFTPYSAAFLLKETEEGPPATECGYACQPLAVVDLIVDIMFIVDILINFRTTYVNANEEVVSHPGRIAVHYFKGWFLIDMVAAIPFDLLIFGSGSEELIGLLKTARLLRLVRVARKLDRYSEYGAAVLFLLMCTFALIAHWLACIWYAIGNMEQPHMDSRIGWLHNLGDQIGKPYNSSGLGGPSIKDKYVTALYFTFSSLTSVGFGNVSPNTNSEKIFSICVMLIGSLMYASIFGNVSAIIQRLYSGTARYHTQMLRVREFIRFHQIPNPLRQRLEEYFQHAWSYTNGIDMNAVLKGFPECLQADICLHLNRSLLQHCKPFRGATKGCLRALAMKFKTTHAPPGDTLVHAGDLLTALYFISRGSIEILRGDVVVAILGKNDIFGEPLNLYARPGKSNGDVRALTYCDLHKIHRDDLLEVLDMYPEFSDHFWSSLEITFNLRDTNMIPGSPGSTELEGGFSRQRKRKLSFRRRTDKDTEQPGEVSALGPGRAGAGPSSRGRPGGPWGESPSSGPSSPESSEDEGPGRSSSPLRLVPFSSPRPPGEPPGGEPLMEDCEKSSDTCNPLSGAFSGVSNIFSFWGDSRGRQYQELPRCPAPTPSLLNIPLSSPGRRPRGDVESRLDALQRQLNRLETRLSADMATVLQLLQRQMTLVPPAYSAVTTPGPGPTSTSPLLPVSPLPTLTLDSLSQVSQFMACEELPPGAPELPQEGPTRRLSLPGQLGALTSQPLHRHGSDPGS

The experiment concerns the target human ether-à-go-go-related gene (hERG) potassium channel (human, UniProt Q12809). In words: primary screen, population patch clamp on CHO cells stably expressing hERG; higher = less effect of the substance.
`COC(=O)CSc1nnc(-c2ccccn2)n1Cc1ccco1`: the “hERG current change (%, negative = inhibition) at 10uM” value is reported as -13.8%. With `COc1cccc(CC2(CO)CCN(S(=O)(=O)N(C)C)CC2)c1` the figure was 11.9%.

Regarding `O=C(CN1CCCCCC1)Nc1ccc(Br)cn1`, the “hERG current change (%, negative = inhibition) at 10uM” value is listed as -20.7%. Next, `O=C(c1ccc(NS(=O)(=O)c2ccccc2)cc1)N1CCCC1`: -8.95%; `O=C(CSCc1ccc([N+](=O)[O-])cc1)N/N=C/c1ccncc1`: -49.1%. For `CCCN1C2CCCC1CC(NC(=O)c1ccc(C(C)(C)C)cc1)C2` (stereo not shown), the “hERG current change (%, negative = inhibition) at 10uM” value amounted to -37.1%. With `Cc1oc2ncnc(N)c2c1C` the figure was 8.52%. With `CCC(C)(C)n1nnnc1C(c1cc2ccc(C)cc2[nH]c1=O)N(Cc1cccnc1)Cc1ccco1` (stereo not shown) the figure was -60.6%; with `O=S(=O)(Nc1ccc(O)cc1)c1cccc2cccnc12`, 10.2%; with `CCc1ccc(NC(=S)NC2CCN(Cc3ccccc3)CC2)cc1`, -36.9%. On to `Cl.O=C(CCN1CCCC1)Nc1ccccc1`, for which the “hERG current change (%, negative = inhibition) at 10uM” value is listed as 4.69%. As for `N#CCCN1CCN(C2=NC(=O)/C(=C\c3cccs3)S2)CC1`, the “hERG current change (%, negative = inhibition) at 10uM” value is -52.4%. With `c1ccc(CN2CCCC3(CCCN(Cc4nc(COc5ccccc5)no4)C3)C2)cc1` (stereo not shown) the figure was -69.3%. Next, `Br.CCn1c2c(c(=N)c3ccccc31)CCC2`: 5.12%. Next, `COc1ccc(S(=O)(=O)N2CCC(C(=O)NCCC3=CCCCC3)CC2)cc1OC`: -23.5%. In the case of `COc1ccc(NC(C)=O)c(C)c1`, the “hERG current change (%, negative = inhibition) at 10uM” value was 18.2%.

`CCc1nc(N2CCCCC2)c2oc3ccccc3c2n1.Cl`: the “hERG current change (%, negative = inhibition) at 10uM” value is on record as 6.57%. Next, `Cc1ccc(C(=O)Nc2ccccc2C(=O)NCc2ccccc2)cc1`: 5.63%.

`COc1cccc(C(=O)C2CN(C)CC2c2ccc(Cl)cc2)c1` (stereo not shown): the “hERG current change (%, negative = inhibition) at 10uM” value is on record as -66.4%.

In the case of `Cc1cccc(NC(=O)CSCC(=O)N2CCN(Cc3ccc4c(c3)OCO4)CC2)c1`, the “hERG current change (%, negative = inhibition) at 10uM” value is recorded as -23.3%.

For `CCCCN(C(=O)c1ccc2c(c1)OCO2)c1c(N)n(CC(C)C)c(=O)[nH]c1=O`, the “hERG current change (%, negative = inhibition) at 10uM” value is listed as -6.58%. With `CCOC(=O)C1CCN(CCC(=O)Nc2ccc(Cl)cc2)CC1` the figure was -62.4%. Next, `FC(F)(F)c1nnc2c(Sc3ccc(Cl)cc3)nc3ccccc3n12`: 13.5%. Next, `O=C(COC(=O)C1CC2CCCC(C1)C2=O)NC(=O)c1ccc(OC(F)F)cc1` (stereo not shown): 23.2%; `COCC(=O)N1CCC(Oc2ccc(C(=O)NC3Cc4ccccc4C3)cc2)CC1`: -3.57%; `Cc1cccc(Nc2nc(N)nc(CN3CCN(c4ccccc4F)CC3)n2)c1`: -68.2%. In the case of `Cl.O=C(CN1CCOCC1)NCc1ccc(F)cc1`, the “hERG current change (%, negative = inhibition) at 10uM” value was 21.6%.

Turning to `CC(=O)c1nn(-c2cccc(Br)c2)cc1C(=O)c1ccc(Br)cc1`, the “hERG current change (%, negative = inhibition) at 10uM” value is recorded as 12.7%.

For the compound `CN(CCc1ccccc1)C1CCCN(S(=O)(=O)CC(F)(F)F)C1` (stereo not shown), the “hERG current change (%, negative = inhibition) at 10uM” value was -3.61%.

Turning to `Cc1ccc(-c2noc(CCC(=O)NCC3CCN(Cc4cccc(C)c4)CC3)n2)cc1`, the “hERG current change (%, negative = inhibition) at 10uM” value is listed as -63.8%. Next, `O=C(Cc1ccccc1)NCCC1=CCCCC1`: 9.32%; `CCOC(=O)c1sc(NC(=O)CSc2nc(C)cc(C)c2C#N)c(C#N)c1C`: 8.19%. With `Cc1ccc(C)c(SCC(=O)Nc2nnc(-c3ccccc3)o2)c1` the figure was 14.1%. Next, `CCOc1cc2nc(-c3ccc(OC)c(OC)c3)nc(N3CCOCC3)c2cc1OC`: -15.5%; `O=C(OCCN1CCN(C2=NS(=O)(=O)c3ccccc32)CC1)c1ccccc1F`: -16.9%; `O=C(c1ccccc1C(=O)N1CCN(c2ccccc2)CC1)N1CCN(c2ccccc2)CC1`: -29.7%.

Regarding `CCN(CC)CCn1c(=N)n(CCO)c2ccccc21`, the “hERG current change (%, negative = inhibition) at 10uM” value is recorded as 5.99%. With `COc1ccc(CCNC(=O)C2CC3Cn4c(nc5ccccc54)C3N2c2ccccc2)cc1` (stereo not shown) the figure was -7.57%. For the compound `Cl.O=C1c2cccc3cccc(c23)C(=O)N1CCN1CCN(CC(O)COCc2ccc(Cl)cc2)CC1` (stereo not shown), the “hERG current change (%, negative = inhibition) at 10uM” value is on record as -72.5%. Next, `CCOc1cc(N2CCOCC2)c(OCC)cc1NC(=O)CN1CCN(Cc2ccc3c(c2)OCO3)CC1.Cl`: -55.8%; `COc1ccc(C(=O)NC2=C(C#N)CCC2)cc1OC`: 9.08%. With `O=C(Cn1cc2c(n1)CCCCC2)NC1CCN(Cc2ccccc2)CC1` the figure was -58.5%; with `O=C(Nc1ccccc1SCC1CSc2nc3ccccc3c(=O)n21)c1cccc(Cl)c1` (stereo not shown), -75.5%; with `O=C(NCC1CCCN(C(=O)c2cccc(C(F)(F)F)c2)C1)c1ccc(F)cc1` (stereo not shown), -8.13%. For `CC1CCCN(c2nc(-c3cccnc3)nc3scc(-c4ccccc4)c23)C1` (stereo not shown), the “hERG current change (%, negative = inhibition) at 10uM” value stood at 11.6%. Next, `COc1ccc(Nc2nnc(-c3ccc(C(N)=O)cc3)c3ccccc23)cc1`: -33.9%. Next, `CC(=O)Nc1ccc2c(c1)nc(CN1CCCC1)n2C`: -7.28%. With `COc1ccc2[nH]c(C)c(C(=O)CN3CCN(C/C=C/c4ccccc4)CC3)c2c1` the figure was -25.8%; with `Cn1c(=O)c2c(ncn2CC(COCc2ccccc2)OCc2ccccc2)n(C)c1=O` (stereo not shown), -12.1%.

`COc1cc(SC)ccc1C(=O)OCC(=O)NC1CC1`: the “hERG current change (%, negative = inhibition) at 10uM” value is 7.53%. Next, `Cc1sc2c(c1C)c(=O)n(-c1ccc(Cl)cc1)c(=O)n2Cc1cc(=O)n2ccccc2n1`: -36.4%; `COc1ccc(Cl)cc1NS(=O)(=O)c1cccc(C(=O)NCC(C)(C)N2CCOCC2)c1`: -12.6%; `O=C(c1cc(-c2ccccc2)nc2ccccc12)N1CCN(C2CCS(=O)(=O)C2)CC1` (stereo not shown): -25%. For `COc1ccc(NC(=O)CSc2ccc3nnc(-c4cccnc4)n3n2)cc1`, the “hERG current change (%, negative = inhibition) at 10uM” value is recorded as -50.4%. With `Brc1cc2c(cc1/C=N/Nc1nc(N3CCCC3)nc(N3CCOCC3)n1)OCO2` the figure was -51.3%; with `CCOc1ccc(CN2CCC(C(=O)N3CCN(c4ccccc4F)CC3)CC2)cc1OC.O=C(O)C(=O)O`, -64.8%; with `COCCN1Cc2cccc(C(=O)Nc3ccc4c(c3)OCCO4)c2C1=O`, -5.24%. With `CCOC(=O)Cc1csc(NC(=O)CN(C)S(=O)(=O)c2ccc3c(c2)CCC(=O)N3)n1` the figure was -15.9%.
